The structures appear in SMILES notation. Inconclusive results are not listed. A call without a number means that no potency is given here. Active and inactive are the calls of the source. The call rests on the fitted dose curve; in most records, active means well fitted inhibition curve with a large enough effect; inconclusive means small, poorly fitted or top-dose-only effect; inactive means flat fitted curve, though single readings scatter.
Further: nearly all actives have a fitted effect of over 65% in size.

Phospholipid hydroperoxide glutathione peroxidase GPX4 (Homo sapiens), sequence (P36969 whole entry, looked up): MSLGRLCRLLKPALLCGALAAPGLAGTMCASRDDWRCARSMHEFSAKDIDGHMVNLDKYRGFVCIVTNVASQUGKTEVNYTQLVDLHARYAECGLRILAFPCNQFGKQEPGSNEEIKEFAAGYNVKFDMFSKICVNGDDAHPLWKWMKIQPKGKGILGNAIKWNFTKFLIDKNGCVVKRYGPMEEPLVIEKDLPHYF
Glutathione peroxidase 1 (Homo sapiens), sequence (P07203 whole entry, looked up): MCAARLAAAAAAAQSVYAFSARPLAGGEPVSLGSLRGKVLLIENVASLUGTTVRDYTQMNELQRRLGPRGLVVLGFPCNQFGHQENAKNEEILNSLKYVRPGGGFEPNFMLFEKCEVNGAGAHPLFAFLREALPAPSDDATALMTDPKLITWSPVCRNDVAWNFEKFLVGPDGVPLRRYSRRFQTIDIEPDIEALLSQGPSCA

The first assay deals with Glutathione peroxidase 1 (Homo sapiens) (UniProt P07203). The assay is described as follows: Primary qHTS Assay for Inhibitors of Recombinant Selenoprotein Glutathione Peroxidase 1 (GPX1) (AID 1845191). As to conditions: recombinant GPX1, GR-coupled NADPH fluorescence, 15 min; series mostly up to 48.8 µM. In a few lines:
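GPX1 10 nM, GR 100 nM, GSH 1 mM, NADPH 0.5 mM, CHP 0.5 mM (final). 30-min cpd preincubation, RT. Ex340/Em450 read t=0, t=15 min.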
For orientation: qHTS replaces the single test concentration by a dilution series.
Regarding `C[C@@H]1CN(Cc2ccccc2)C[C@H]1c1nc2c(cnn2C2CCOCC2)c(=O)[nH]1`, the Potency result is “inactive”.

Turning to `C=C[C@]1(C)C=C2CCC3C(C)(CCC[C@@]3(C)C(=O)O)C2CC1` (some centres not stated), the Potency entry was “inactive”.

`C=CC(C)(CC/C=C(\C)C(=O)OC)OC1OC(COC(=O)CC(C)(O)CC(=O)O)C(OC2OC(CO)C(O)C(O)C2O)C(O)C1O` (configuration not stated): the Potency result was “inactive”.

In the case of `O=C(NCc1cccc(O)c1)Nc1nc(-c2ccncc2)cs1`, the Potency result is “inactive”.

In the case of `C[C@@H]1CC[C@]2(C(=O)O[C@@H]3O[C@H](CO)[C@@H](O)[C@H](O)[C@H]3O)CC[C@]3(C)C(=CCC4[C@@]5(C)C[C@@H](O)[C@H](O)[C@](C)(C(=O)O)C5CC[C@]43C)[C@@H]2[C@]1(C)O` (some centres not stated), the Potency result is “inactive”.

Turning to `COC(=O)CC(O)CC(O)/C=C/c1c(C)ccc2c1C(O)CC(C)C2` (configuration not stated), the Potency entry was “inactive”.

As for `O=C1OCc2cc3cccc(O[C@@H]4O[C@H](CO)[C@@H](O)[C@H](O)[C@H]4O)c3c(O)c21`, the Potency result was “inactive”.

Take `C=C1C[C@@]23CCC4[C@@](C)(CCC[C@@]4(C)C(=O)OC)C2CC[C@@H]1C3` (some centres not stated): the Potency entry is “inactive”.

Take `CC1(C)C2CC=C(COC3OC(COC4OCC(O)(CO)C4O)C(O)C(O)C3O)C1C2` (configuration not stated): the Potency entry is “inactive”.

The target of a further assay is Phospholipid hydroperoxide glutathione peroxidase GPX4 (Homo sapiens) (UniProt P36969). The assay is described as follows: Primary qHTS Assay for Inhibitors of Recombinant Selenoprotein Glutathione Peroxidase 4 (GPX4) (AID 1845192). Particulars: recombinant GPX4, GR-coupled NADPH fluorescence, 15 min; series mostly up to 50 µM. A digest of the protocol:
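qHTS, GR-coupled: GPX4 200 nM + cpd 30 min RT → GSH 1 mM, NADPH 0.5 mM, GR 100 nM → CHP 0.5 mM start; fluor 340/450 at t0 and t15 min; no-enzyme wells as control.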
On to `O=C(O)C(O[C@@H]1O[C@H](CO[C@@H]2O[C@H](CO)[C@@H](O)[C@H](O)[C@H]2O)[C@@H](O)[C@H](O)[C@H]1O)c1ccccc1` (some centres not stated), for which the Potency entry was “inactive”.

In the case of `O=C(CC(c1ccccc1)c1ccccc1)N1CCN(C(c2ccccc2)c2ccccc2)CC1`, the Potency result was “inactive”.

Consider `CS(=O)(=O)N(CC(=O)NCC1CC1)c1cc(C(F)(F)F)ccc1Cl`, for which the Potency entry was “inactive”.

Consider `CCOc1cc(C(=O)N2CCC(N3CCN(C)CC3)CC2)ccc1Nc1ncc2c(n1)N(C1CCCC1)c1ccccc1C(=O)N2C`, for which the Potency entry was “inactive”.

Consider `Cc1cc(C(=O)Nc2cccc(C(=O)Nc3cccc(C(F)(F)F)c3)c2)on1`, for which the Potency result is “inactive”.

`O=C(CCc1nnc2n(Cc3ccc(Cl)cc3)c(=O)c3ccccc3n12)NCCC1=CCCCC1`: the Potency result was “inactive”.

As for `CC(C)=CCC[C@](C)(O[C@@H]1O[C@H](CO)[C@@H](O)[C@H](O)[C@H]1O)[C@H]1CC[C@]2(C)[C@@H]1[C@H](O)CC1[C@@]3(C)CC[C@H](O)C(C)(C)C3[C@@H](O[C@@H]3O[C@H](CO)[C@@H](O)[C@H](O)[C@H]3O)C[C@]12C` (some centres not stated), the Potency entry is “inactive”.

Take `CC(C)(C)c1ccc(S(=O)(=O)NCc2ccc(C(=O)Nc3cccnc3)cc2)cc1`: the Potency result is “inactive”.

Take `C[C@@H]1C[C@H]2O[C@@H]2/C=C\C=C\C(=O)Cc2c(Cl)c(O)cc(O)c2C(=O)O1`: the Potency result is “inactive”.

For `C=C1CC2C(C)(CCC(=O)O)C(C(C)(C)O)CCC2(C)C2C(=O)OC(C)(C(=O)OC)C(=O)C12C` (configuration not stated), the Potency result is “inactive”.

Regarding `O=C(O)CC1CCC(c2ccc(-c3ccc4nc(C(=O)NCc5ccc(OC(F)(F)F)cc5)cn4c3)cc2)CC1` (configuration not stated), the Potency result was “inactive”.

Take `O=C1NC(Cc2c[nH]c3ccccc23)C(=O)NC1Cc1cnc[nH]1` (configuration not stated): the Potency result was “inactive”.

Regarding `COc1ccc(Cl)c(Nc2nc3ccccc3nc2NS(=O)(=O)c2cccc(NC(=O)C(C)(C)N)c2)c1`, the Potency result is “inactive”.

With `CC(=O)O[C@@H]1C[C@H](O)[C@@]23CO[C@H](O)[C@]1(C)C2C[C@@H](O)[C@]1(C)C3C(=O)[C@H](OC(C)=O)[C@@]2(C)[C@H](c3ccoc3)C[C@H]3O[C@]321` (some centres not stated), the Potency result was “inactive”.

For `COc1ccc(-c2ccc(-c3cn(C(=O)N4CCCCC4c4ccccc4)nn3)cc2)cc1` (configuration not stated), the Potency result was “inactive”.

Consider `CC1=C(C(=O)O)/C(=C/CO[C@@H]2O[C@H](COC(=O)/C=C/c3ccc(O)cc3)[C@@H](O)[C@H](O)[C@H]2O)C(O)C1` (some centres not stated), for which the Potency entry was “inactive”.

Regarding `O=C(Nc1ccn[nH]1)c1c(F)cccc1F`, the Potency result is “inactive”.

`CCOc1cc(C)c(Cl)cc1S(=O)(=O)n1cnc2ccccc21`: the Potency entry was “inactive”.

As to `C[C@@H]1C(=O)O[C@H]2C[C@]34[C@H]5C[C@@H](C(C)(C)C)[C@]36[C@@H](OC(=O)[C@H]6O)O[C@]4(C(=O)O5)[C@]21O`, the Potency result is “inactive”.

`COc1ccc([C@H]2CNC(=O)C2)cc1OC1CCCC1`: the Potency entry is “inactive”.

Regarding `CC(C)[C@@H]1C(=O)N(S(C)(=O)=O)[C@@H]2CCN(C(=O)/C=C/CN3CCCCC3)[C@H]21`, the Potency result was “inactive”.

Take `CC1(C)CC[C@]2(C(=O)O[C@@H]3O[C@H](CO)[C@@H](O)[C@H](O)[C@H]3O)CC[C@]3(C)C(=CCC4[C@@]5(C)C[C@@H](O)[C@H](O)[C@](C)(C=O)C5CC[C@]43C)[C@@H]2[C@@H]1O` (some centres not stated): the Potency entry is “inactive”.

In the case of `O=C(Nc1c(-c2cccs2)nc2ccccn12)c1ccc(Cl)cc1`, the Potency result was “inactive”.

The values are drawn from PubChem BioAssay (NCATS).
